Laboratory results from PubChem BioAssay (EPA / NIEHS).
The source holds several records for some structures; these can differ, active in one and inactive in another. Calls of active or inactive are those of the source. How the source made its calls: active means hit-call score of the fitted dose curve at least 0.9, where 1 is the maximum; inactive means score below 0.9.

experiment: APR_HepG2_MitoticArrest_72hr: Apredica 72-hour HepG2 Assay for Mitotic Arrest (AID 2282918); conditions: high-content imaging, actives raise or lower the signal
Protocol: APR_HepG2_72hr is a cell-based, multiplexed-readout assay that uses HepG2, a human liver cell line, with measurements taken at 72 hours after chemical dosing in a 384-well plate.APR_HepG2_MitoticArrest_72hr is one of 10 assay component(s) measured or calculated from the APR_HepG2_72hr assay. It is designed to make measurements of cell phenotype, a form of morphology reporter, as detected with fluorescence intensity signals by HCS Fluorescent Imaging technology.Data from the assay component APR_HepG2_MitoticArrest_72hr was analyzed into 1 assay endpoint. This assay endpoint, APR_HepG2_MitoticArrest_72hr, was analyzed with bidirectional fitting relative to DMSO as the negative control and baseline of activity. Using a type of morphology reporter, measures of protein for gain or loss-of-signal activity can be used to understand the signaling at the pathway-level as they relate to the gene . Furthermore, this assay endpoint can be referred to as a primary readout, because this assay has produced multiple assay endpoints where this one serves a signaling function. To generalize the intended target to other relatable targets, this assay endpoint is annotated to the cell cycle intended target family, where the subfamily is arrest.
Cells were treated with dimethyl sulfoxide (DMSO) as a solvent control at a final concentration of 0.5% v/v or with compounds in DMSO with a resulting final DMSO concentration of 0.5% v/v. Compound treatment was done at concentrations of 0.39, 0.78, 1.56, 3.12, 6.24, 12.5, 25, 50, 100, and 200 uM in duplicate on each plate. Cells were treated with compounds for 1, 24, or 72 hr. Carbonyl […] m-chloro-phenylhydrazone (CCCP) and taxol were used as positive controls for mitochondrial function and cytoskeletal stability, respectively; DMSO served as the negative control for this experiment. Cells were fixed by the direct addition of 50 uL formaldehyde in Hank's Balanced Salt Solution (HBSS) to a final concentration of 3.7%. After incubation in the fixation medium for 30 min at room temperature (293-298 K), cells were rinsed twice with HBSS and treated with cell permeabilization buffer (16 uL of 0.5% Triton X-100) for 10 min at room temperature (293-298 K) before labeling. For mitochondrial membrane potential and mitochondrial measurements, pre-fixed cells were incubated with 50 uL of MitoTracker Red CMXRos (Invitrogen) at a concentration of 250 nM for 30 min before fixation. In the remaining cases, post-fixed cells were labeled by incubation with a multiplexed mixture of primary antibodies in HBSS for 60 min at room temperature (293-298 K) to detect immunoreactivity of c-Jun (1:500), phospho-histone H3 (1:100), phospho-histone H2A.x (1:200), p53 (1:400), alpha-tubulin (1:200) and Hoechst 33342 (2 ug/mL). Cells were labeled for multiplexed imaging on two separate plates: a) Hoechst 33342, MitoTracker Red, phospho-histone H3, and alpha-tubulin, and b) Hoechst 33342, phospho-histone H2A.x, and c-Jun. A final rinse with HBSS (50 uL) was performed before analysis. The primary and secondary antibodies for the proteins were phospho-histone H3 (rabbit anti-phospho-histone H3 and FITC-donkey anti-rabbit IgG), phospho-histone H2A.x (mouse anti-phospho-histone H2A.x and FITC-donkey anti-mouse IgG), c-Jun (rabbit anti-phospho-c-Jun and Cy3-donkey anti-rabbit IgG), p53 (sheep anti-p53 and Cy5-donkey anti-sheep IgG), alpha-tubulin (mouse anti-alpha-tubulin and Cy5-donkey anti-mouse IgG). These antibodies are available as the CellCiphr HepG2 assay kit (Millipore).Digital images of each well were captured using a Cellomics ArrayScan VTI (Thermo Scientific Cellomics) (0.8 NA objective, 0.63x optical coupler, and XF-93 filter set) at 20x magnification. The images were acquired using the autofocus feature of the ArrayScan instrument, which entails the following steps. First, the camera focuses on channel 1 (Hoechst 33342), where nuclei are identified. Second, a Z offset of 1 um is used for capturing mitochondria (MitoTracker Red). […]

SMILES | AC50 | outcome
CC(C)(OO)c1ccccc1 | 59.4 µM (active) | 
CN(C)N=O |  | inactive
CC(C)(C)c1cc(O)ccc1O |  | inactive
Cc1ccccc1N |  | inactive
CC(=O)[O][Hg][c]1ccccc1 | 1.83 µM (active) | 
CCC(C)(C)c1ccc(O)c(C(C)(C)CC)c1 | 59.4 µM (active) | 
O=C(O)C(Cl)(Cl)Cl | 114 µM (active) | inactive
Cn1sc(Cl)cc1=O | 97.3 µM (active) | 
CC(C)(c1ccccc1)c1ccc(O)c(C(C)(C)c2ccccc2)c1 | 29.8 µM (active) | 
CCC(=O)C(CC(C)N(C)C)(c1ccccc1)c1ccccc1 (stereo not given) | 75.6 µM (active) | 
CC(C)(C)CC(C)(C)c1ccc(O)cc1 |  | inactive
CCCCCCCCc1ccc(O)cc1 | 98 µM (active) | 
ClC1(Cl)C2(Cl)C3(Cl)C4(Cl)C(Cl)(Cl)C5(Cl)C3(Cl)C1(Cl)C5(Cl)C24Cl (stereo not given) |  | inactive
O=C1C2(Cl)C3(Cl)C4(Cl)C(Cl)(Cl)C5(Cl)C3(Cl)C1(Cl)C5(Cl)C24Cl (stereo not given) |  | inactive
Oc1cccc2cccnc12 | 5.23 µM (active) | 
C[C@]12CCC(=O)C[C@@H]1CC[C@@H]1[C@@H]2CC[C@]2(C)[C@@H](O)CC[C@@H]12 |  | inactive
COc1cc(-c2ccc(N)c(OC)c2)ccc1N | 24.8 µM (active) | inactive
C[C@@H]1C[C@@H]([C@H](O)CC2CC(=O)NC(=O)C2)C(=O)[C@@H](C)C1 | 0.564 µM (active) | 
O=C(O)C(F)(F)C(F)(F)C(F)(F)C(F)(F)C(F)(F)C(F)(F)C(F)(F)C(F)(F)C(F)(F)C(F)(F)F | 66.5 µM (active) | 
O=c1[nH]c(=O)[nH]c(=O)[nH]1 |  | inactive
NC(=O)O | 4.17 µM (active) | 
C=C(C)C(=O)[O][Sn]([CH2]CCC)([CH2]CCC)[CH2]CCC | 0.0391 µM (active) | 
O=C(O)C(F)(F)C(F)(F)C(F)(F)C(F)(F)C(F)(F)C(F)(F)F | 8.69 µM (active) | 
CCN1CCC2(CC1)COc1cc3c(cc12)N(C(=O)c1ccc(-c2ccc(-c4nnc(C)o4)cc2C)cc1)CC3 | 6.34 µM (active) | 
CC12CC1(C)C(=O)N(c1cc(Cl)cc(Cl)c1)C2=O (stereo not given) |  | inactive
O=C(Nc1ccc2[nH]ccc2c1)c1cc2cc(F)ccc2n1Cc1cccc(F)c1 | 22 µM (active) | 
C=CC(=O)OCCCCCC(C)C |  | inactive
ClCC(Cl)CCl |  | inactive
